# Measured values taken from PubChem BioAssay.
# “And” between values parts separate entries of the source, which are not always exact repeats. Identical values can stand only once. The source made the active and inactive calls.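 How the source made its calls, unless noted: active means normalized viability below 100% at a tested concentration; inactive means the rest.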
# Experiments:
# [1] = sensitizers of A549 cells to miR-34 induction, primary screen, imaging, A549 dox-inducible miR-34, nuclei and caspase counts (AID 1347080;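 active means compounds whose cell count with miR-34 switched on is under 0.7 times the count with it off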); conditions: A549 miR-34 inducible, Hoechst nuclei count, 48 h
# [2] = survival rescue of mitochondrial mutant cells in low glucose, primary screen, MELAS cybrids, Rieske KO mouse fibroblasts, CellTiter-Glo (AID 1508586;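 active means mean z-score across replicates of 1.96 or higher in either the MELAS or the Rieske mutant cell line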;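 further: z relative to plate mean and SD of compound and empty wells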)
# [3] = ovarian cancer cell viability with rucaparib, profiling panel, oncology-focused library, rucaparib conditional (AID 1508598); conditions: patient-derived ovarian cancer cells, CellTiter-Glo viability, 144 h, stronger effect = lower value
# [4] = LFS_MB_P medulloblastoma growth inhibition, cell-based, chromothripsis tumors, cisplatin or BGB combos (AID 1671449; in the data active means inhibition above about 80%;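 further: cells exposed for 96 hours; 0% = vehicle DMSO and 100% = killing by high DMSO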); conditions: LFS_MB_P medulloblastoma cells
# [5] = HDN33 neuroblastoma growth inhibition, cell-based, chromothripsis tumors, cisplatin or BGB combos (AID 1671450; in the data active means inhibition above about 80%;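 further: cells exposed to compound for four days; 0% = vehicle DMSO and 100% = cell killing by high DMSO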); conditions: HDN33 neuroblastoma cells, stronger effect = higher value
# [6] = ICB984 medulloblastoma cell growth inhibition, synergistic combos for chromothripsis tumors, cisplatin or BGB combos (AID 1671451; call rule not given here;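 further: cells exposed for 96 hours before readout; 0% = vehicle DMSO and 100% = killing by high DMSO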); conditions: ICB984 medulloblastoma cells, drug combinations, stronger effect = higher value
# [7] = LFS_MB_1R medulloblastoma cell growth inhibition, synergistic combos for chromothripsis tumors, cisplatin or BGB combos (AID 1671452; in the data active means inhibition above about 80%;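 further: cells exposed for 96 hours before readout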); conditions: LFS_MB_1R medulloblastoma cells, stronger effect = higher value
# [8] = HTB85 osteosarcoma cell growth inhibition, synergistic combos for chromothripsis tumors, BGB or cisplatin IC20 combos (AID 1671453; in the data active means inhibition above about 80%;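 further: cells exposed for 96 hours before readout; 0% = vehicle DMSO and 100% = high DMSO killing control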); conditions: HTB85 osteosarcoma cells, drug combinations, stronger effect = higher value
# [9] = CRL2098 osteosarcoma cell growth inhibition, synergistic combos for chromothripsis tumors, BGB or cisplatin IC20 combos (AID 1671454; in the data active means inhibition above about 80%;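 further: cells exposed for 96 h before readout; 0% = vehicle DMSO and 100% = killing by high DMSO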); conditions: CRL2098 osteosarcoma cells, drug combinations, stronger effect = higher value
# [10] = HD-MB03 medulloblastoma cell growth inhibition, synergistic combos for chromothripsis tumors, BGB or cisplatin IC20 combos (AID 1671455; in the data active means inhibition above about 83%;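 further: 0% = vehicle DMSO and 100% = high DMSO as cytotoxic control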); conditions: HD-MB03 medulloblastoma cells, stronger effect = higher value
# [11] = UWB1.289 ovarian carcinoma cell growth inhibition, synergistic combos for chromothripsis tumors, BGB or cisplatin combos (AID 1671456; in the data active means inhibition above about 80%;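 further: cells exposed to compound for four days; 0% = vehicle DMSO and 100% = killing by high DMSO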); conditions: UWB1.289 ovarian carcinoma cells, stronger effect = higher value
# [12] = LFS_MB_2R medulloblastoma cell growth inhibition, synergistic combos for chromothripsis tumors, cisplatin combos (AID 1671457; in the data active means inhibition above about 80%;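 further: cells exposed to compound for four days before readout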); conditions: LFS_MB_2R medulloblastoma cells, stronger effect = higher value
# [13] = MDA-MB-436 breast carcinoma cell growth inhibition, synergistic combos for chromothripsis tumors, BGB or cisplatin combos (AID 1671458; call rule not given here;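 further: cells exposed for 96 hours; 0% = vehicle DMSO and 100% = killing by high DMSO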); conditions: MDA-MB-436 breast carcinoma growth inhibition, drug combinations, stronger effect = higher value
# [14] = UWB1.289_BRCA1 ovarian cancer growth, cell-based, BGB or cisplatin combinations (AID 1671459; in the data active means inhibition above about 80%); conditions: UWB1.289 BRCA1 ovarian carcinoma, drug combinations, stronger effect = higher value
# [15] = growth inhibition of BT084 medulloblastoma cells, cell-based, ICGC_MB145, cisplatin and BGB IC40 combos (AID 1671461; in the data active means inhibition above about 80%;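 further: cells exposed to drugs for 96 hours; 0% = vehicle DMSO and 100% = high DMSO full killing control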); conditions: drug combinations, stronger effect = higher value
# [16] = growth inhibition of RCMB18 medulloblastoma cells, cell-based, cisplatin and BGB IC40 combos (AID 1671462; in the data active means inhibition above about 80%;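 further: cells exposed to compound for four days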); conditions: stronger effect = higher value
# [17] = growth inhibition of CRL1545 osteosarcoma cells, cell-based, cisplatin and BGB IC20 combos (AID 1671464; in the data active means inhibition above about 80%;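 further: cells exposed to compound for 96 hours before readout; 0% = vehicle DMSO and 100% = high DMSO killing control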); conditions: stronger effect = higher value
# [18] = measured here: combination with BGB IC40, at 0.05 µM
# [19] = measured here: with BGB IC20 combination, at 0.5 µM
# [20] = measured here: with cisplatin IC20 combination, at 0.5 µM
# [21] = measured here: combination with cisplatin, at 0.5 µM
# [22] = measured here: combination with cisplatin, at 5 µM
smiles,measurement,setting,value
C[C@@]1(c2nc3c(C(N)=O)cccc3[nH]2)CCCN1,fold change,"[1]; stronger effect = lower value, cell number ratio, induced over uninduced",0.941 (inactive)
same,fold change,[1]; measured here: relative caspase fold change +Dox/-Dox,1.01
same,cell count,"[1]; measured here: total cells with miR-34 induction, stronger effect = lower value",6840
same,cell count,[1]; measured here: total cells without miR-34 induction,7270
same,z-score,"[2]; MELAS cybrid survival, CellTiter-Glo 48 h, stronger effect = higher value",-0.268 (inactive)
same,z-score,"[2]; Rieske KO mouse fibroblast survival, CellTiter-Glo 72 h",0.497
same,viability,"[3]; at 0.000305 µM, OCI-C5x cells, with rucaparib 10 µM, 100% = cells with rucaparib alone",125% (inactive)
same,viability,"[3]; at 0.000305 µM, OCI-C5x cells, without rucaparib",110% (inactive)
same,viability,"[3]; at 0.000305 µM, OCI-P5x cells, with rucaparib 20 µM, 100% = cells with rucaparib alone",108% (inactive)
same,viability,"[3]; at 0.000305 µM, OCI-P5x cells, without rucaparib",83.4% (active)
same,viability,"[3]; at 0.00122 µM, OCI-C5x cells, with rucaparib 10 µM, 100% = cells with rucaparib alone",114% (inactive)
same,viability,"[3]; at 0.00122 µM, OCI-C5x cells, without rucaparib",114% (inactive)
same,viability,"[3]; at 0.00122 µM, OCI-P5x cells, with rucaparib 20 µM, 100% = cells with rucaparib alone",97.2% (active)
same,viability,"[3]; at 0.00122 µM, OCI-P5x cells, without rucaparib",101% (inactive)
same,viability,"[3]; at 0.00488 µM, OCI-C5x cells, with rucaparib 10 µM, 100% = cells with rucaparib alone",122% (inactive)
same,viability,"[3]; at 0.00488 µM, OCI-C5x cells, without rucaparib",109% (inactive)
same,viability,"[3]; at 0.00488 µM, OCI-P5x cells, with rucaparib 20 µM, 100% = cells with rucaparib alone",106% (inactive)
same,viability,"[3]; at 0.00488 µM, OCI-P5x cells, without rucaparib",102% (inactive)
same,viability,"[3]; at 0.0195 µM, OCI-C5x cells, with rucaparib 10 µM, 100% = cells with rucaparib alone",121% (inactive)
same,viability,"[3]; at 0.0195 µM, OCI-C5x cells, without rucaparib",106% (inactive)
same,viability,"[3]; at 0.0195 µM, OCI-P5x cells, with rucaparib 20 µM, 100% = cells with rucaparib alone",98.2% (active)
same,viability,"[3]; at 0.0195 µM, OCI-P5x cells, without rucaparib",95.2% (active)
same,viability,"[3]; at 0.0781 µM, OCI-C5x cells, with rucaparib 10 µM, 100% = cells with rucaparib alone",120% (inactive)
same,viability,"[3]; at 0.0781 µM, OCI-C5x cells, without rucaparib",104% (inactive)
same,viability,"[3]; at 0.0781 µM, OCI-P5x cells, with rucaparib 20 µM, 100% = cells with rucaparib alone",91.6% (active)
same,viability,"[3]; at 0.0781 µM, OCI-P5x cells, without rucaparib",102% (inactive)
same,viability,"[3]; at 0.313 µM, OCI-C5x cells, with rucaparib 10 µM, 100% = cells with rucaparib alone",132% (inactive)
same,viability,"[3]; at 0.313 µM, OCI-C5x cells, without rucaparib",102% (inactive)
same,viability,"[3]; at 0.313 µM, OCI-P5x cells, with rucaparib 20 µM, 100% = cells with rucaparib alone",98.3% (active)
same,viability,"[3]; at 0.313 µM, OCI-P5x cells, without rucaparib",91% (active)
same,viability,"[3]; at 1.25 µM, OCI-C5x cells, with rucaparib 10 µM, 100% = cells with rucaparib alone",111% (inactive)
same,viability,"[3]; at 1.25 µM, OCI-C5x cells, without rucaparib",108% (inactive)
same,viability,"[3]; at 1.25 µM, OCI-P5x cells, with rucaparib 20 µM, 100% = cells with rucaparib alone",90% (active)
same,viability,"[3]; at 1.25 µM, OCI-P5x cells, without rucaparib",87.4% (active)
same,viability,"[3]; at 5 µM, OCI-C5x cells, with rucaparib 10 µM, 100% = cells with rucaparib alone",123% (inactive)
same,viability,"[3]; at 5 µM, OCI-C5x cells, without rucaparib",108% (inactive)
same,viability,"[3]; at 5 µM, OCI-P5x cells, with rucaparib 20 µM, 100% = cells with rucaparib alone",80.7% (active)
same,viability,"[3]; at 5 µM, OCI-P5x cells, without rucaparib",91.4% (active)
same,inhibition,"[4]; at 0.5 µM, stronger effect = higher value",-30.4% (inactive) and -7.42% (inactive)
same,inhibition,"[4]; measured here: combination with BGB IC20, at 0.005 µM",18.7% and -30.5%
same,inhibition,"[4]; measured here: combination with BGB IC40, at 0.005 µM",-17.7% and -33.9%
same,inhibition,[4]; [18],4.58% and -46.4%
same,inhibition,"[4]; measured here: combination with cisplatin, at 0.5 µM, stronger effect = higher value",-30.4% and -24.5%
same,inhibition,"[4]; measured here: combination with cisplatin, at 5 µM, stronger effect = higher value",-24.1% and -57.4%
same,inhibition,"[5]; BGB combo, at 5 µM",-38.7% and -21.7%
same,inhibition,[5]; at 0.5 µM,-18.6% (inactive) and -27.5% (inactive)
same,inhibition,"[5]; cisplatin combo, at 5 µM",-25% and 2.08%
same,inhibition,[5]; [19],-20.1% and -23.6%
same,inhibition,[5]; [20],-10.4% and -15.2%
same,inhibition,"[5]; single agent, at 5 µM",-35.1% and -10.6%
same,inhibition,"[6]; BGB IC20 combo, at 0.005 µM",-43.5% and -1.75%
same,inhibition,"[6]; BGB IC40 combo, at 0.005 µM",-45.8% and -18.7%
same,inhibition,"[6]; BGB IC40 combo, at 0.05 µM",-19.5% and -39.6%
same,inhibition,[6]; at 0.5 µM,-17.4% (inactive) and -39% (inactive)
same,inhibition,"[6]; cisplatin combo, at 0.05 µM",-25.6% and -44.6%
same,inhibition,"[6]; cisplatin combo, at 0.5 µM",-23.4% and -27.8%
same,inhibition,"[6]; cisplatin combo, at 5 µM",-25.3% and -24.6%
same,inhibition,"[6]; measured here: 5 uM single agent, at 5 µM",-15.1% and -18.4%
same,inhibition,[7]; at 0.5 µM,-10.8% (inactive) and -21.8% (inactive)
same,inhibition,[7]; [18],5.8% and -13.2%
same,inhibition,[7]; [21],-30.9% and -32.1%
same,inhibition,[7]; [22],-34.7% and -78.6%
same,inhibition,[8]; at 0.5 µM,-28.2% (inactive) and -8.28% (inactive)
same,inhibition,"[8]; measured here: with BGB IC20, at 0.5 µM",-26.4% and -15.6%
same,inhibition,"[8]; measured here: with BGB IC20, at 5 µM",-37.2% and -23.1%
same,inhibition,"[8]; measured here: with cisplatin IC20, at 0.5 µM",-25.2% and -2.08%
same,inhibition,"[8]; measured here: with cisplatin IC20, at 5 µM",-5% and -37.1%
same,inhibition,"[8]; single agent, at 5 µM",-8.07% and -11.2%
same,inhibition,[9]; at 0.5 µM,-55.3% (inactive) and -67.8% (inactive)
same,inhibition,"[9]; measured here: combination with BGB at IC20, at 0.5 µM",-51.9% and -45%
same,inhibition,"[9]; measured here: combination with cisplatin at IC20, at 0.5 µM",-90.3% and -100%
same,inhibition,[10]; at 0.5 µM,-10.9% (inactive) and -9.85% (inactive)
same,inhibition,"[10]; measured here: combo with BGB at IC20, at 0.5 µM",-9.31% and -21.4%
same,inhibition,"[10]; measured here: combo with cisplatin at IC20, at 0.5 µM",-20.2% and -6.83%
same,inhibition,[11]; at 0.5 µM,-10.2% (inactive) and 3.78% (inactive)
same,inhibition,"[11]; measured here: inhibition with BGB combination, at 0.05 µM",-8.84% and -23.2%
same,inhibition,"[11]; measured here: inhibition with cisplatin combination, at 0.05 µM",-15.9% and -9.39%
same,inhibition,[12]; at 0.5 µM,-15.2% (inactive) and -24.4% (inactive)
same,inhibition,[12]; [21],-24.8% and -30.4%
same,inhibition,[12]; [22],-13.3% and -26.2%
same,inhibition,[13]; at 0.5 µM,4.59% (inactive) and -23.4% (inactive)
same,inhibition,"[13]; measured here: BGB combination, at 0.5 µM",-1.87% and -40.7%
same,inhibition,"[13]; measured here: BGB combination, at 5 µM",2.42% and -13.4%
same,inhibition,"[13]; measured here: cisplatin combination, at 0.5 µM",-2.04% and -27.9%
same,inhibition,"[13]; measured here: cisplatin combination, at 5 µM",-0.972% and -36.3%
same,inhibition,"[14]; BGB combination, concentration series, at 5 µM",-24.7% and -7.53%
same,inhibition,[14]; at 0.5 µM,-10.7% (inactive) and -7.52% (inactive)
same,inhibition,"[14]; cisplatin combination, concentration series, at 5 µM",-27.7% and -31.9%
same,inhibition,[15]; at 0.5 µM,-3.53% (inactive) and 6.53% (inactive)
same,inhibition,"[15]; cisplatin combination, at 0.5 µM",-17.4% and -25.6%
same,inhibition,"[15]; cisplatin combination, at 5 µM",-105% and -12.9%
same,inhibition,"[15]; measured here: BGB IC40 combination 0.05 uM, at 0.05 µM",-13.2% and 18.5%
same,inhibition,"[15]; single agent, at 5 µM",2.42% and -15%
same,inhibition,[16]; at 0.5 µM,-29.1% (inactive) and -18.3% (inactive)
same,inhibition,"[16]; cisplatin combo, at 5 µM",-12.7% and -24.7%
same,inhibition,"[16]; measured here: BGB IC40 combination, at 0.05 µM",9.85% and -28.2%
same,inhibition,[16]; [21],-32.2% and 3.58%
same,inhibition,"[16]; single agent, at 5 µM",-6.99% and -21%
same,inhibition,[17]; at 0.5 µM,-24.4% (inactive) and -51.1% (inactive)
same,inhibition,[17]; [19],-33.5% and -35.5%
same,inhibition,[17]; [20],-21.8% and -61.5%
same,inhibition,"[17]; single agent, at 0.05 µM",-21.6% and -35.7%
same,inhibition,"[17]; single agent, at 5 µM",11.5% and 14.2%
